Data from the supplement of paper PMC10600219.
In all, about 2,800 compounds were measured (“cell viability relative to vehicle”: median about 1.1, lowest 2% from about 0.19 on). For the sample, the lowest values were picked, then their nearest neighbours and some compounds at random.

What follows are compounds tested on NCI-H2228 parental (assay: cell viability relative to vehicle (fraction of vehicle); NCI-H2228 is an ALK-positive lung cancer line and DTP means drug-tolerant persister; higher = less growth inhibition). Settings: 100 nM; treatment time 6 days.
Outline: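 NCI-H2228 parental cells and drug-tolerant persister cells were plated in 384-well plates; the persisters had been generated with 1000 nM of a targeted drug over 13 days. One day later, the 3114-agent TargetMol anti-cancer compound library was added at 100 nM, with DMSO serving as vehicle. ATP was measured 6 days after that using the CellTiter-Glo 3D Cell Viability Assay. Values are cell viability expressed relative to vehicle-treated cells.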

Compound	cell viability
CCC(=O)Nc1cccc(Oc2nc(Nc3ccc(N4CCN(C)CC4)cc3OC)ncc2Cl)c1	1.22
CN1CCN(c2ccc(OC(F)(F)F)c(Nc3ncc4c(n3)-c3c(c(C(N)=O)nn3CCO)CC4)c2)CC1	0.168
C=CC(=O)Nc1cccc(Oc2nc(Nc3ccc(N4CCN(C)CC4)cc3OC)ncc2Cl)c1	1.19
CCCCc1nc2ccc(NC(=O)NC3CCCCC3)cc2n1Cc1ccc(-c2ccccc2C(=O)O)cc1	1.08
Cc1cc2cc(Oc3ccnc(Nc4cccc(CS(=O)(=O)NCCN(C)C)c4)n3)ccc2[nH]1 [Sulfatinib]	1.03
Cc1nc(=O)c2cc(CN(C)c3ccc(C(=O)N[C@@H](CCC(=O)O)C(=O)O)s3)ccc2[nH]1 [Raltitrexed]	0.151
Nc1nc(=O)c2c([nH]1)NCC(CNc1ccc(C(=O)N[C@@H](CCC(=O)O)C(=O)O)cc1)N2C=O (some centres undefined) [Calcium folinate]	1.08
CN(Cc1cnc2nc(N)nc(N)c2n1)c1ccc(C(=O)N[C@@H](CCC(=O)O)C(=O)O)cc1 [Methotrexate]	0.375
COc1cc(/C=C/CO)cc(OC)c1O[C@@H]1O[C@H](CO)[C@@H](O)[C@H](O)[C@H]1O [eleutheroside-b]	1.13
CCCCNNC(=O)c1ccc(-c2cccc(F)c2F)cc1	1.03
COc1cc(/C=C/C(=O)NCCn2c(C(F)(F)F)cc3ccccc32)cc(OC)c1OC	1.05
COc1cc(CCC(=O)CC(=O)CCc2ccc(O)c(OC)c2)ccc1O [Tetrahydro Curcumin]	1.03
CCCS(=O)(=O)Nc1ccc(F)c(C(=O)c2c[nH]c3ncc(-c4ccc(Cl)cc4)cc23)c1F [Vemurafenib]	1.2
CS(=O)(=O)Nc1cc(-c2ccc3ncnc(Nc4ccc(F)c(Cl)c4)c3c2)cnc1Cl	1.08
COc1ncc(-c2ccc3nccc(-c4ccnnc4)c3c2)cc1NS(=O)(=O)c1ccc(F)cc1F [Omipalisib]	0.148
CO[C@@H](C)Cn1c(=O)n(C)c2cnc3ccc(-c4cncc(C(C)(C)O)c4)cc3c21	0.412
O=C(O)c1c[nH]c2cc(Cl)c(-c3ccc(C4(O)CCC4)cc3)cc12	1.09
C/C=C1\NC(=O)[C@H]2CSSCC/C=C/[C@H](CC(=O)N[C@H](C(C)C)C(=O)N2)OC(=O)[C@H](C(C)C)NC1=O [Romidepsin]	0.0515
CCN(CC)CCNc1ccc(C)c2sc3ccccc3c(=O)c12 [Lucanthone]	0.956
COCC[n+]1c2c(n(Cc3cnccn3)c1C)C(=O)c1ccccc1C2=O	0.0796
COc1ccc(S(=O)(=O)Nc2ccccc2C=Cc2ccncc2)cc1	0.238
C[C@@H]1O[C@@H](O[C@@H]2[C@@H](O)[C@H](OCCc3ccc(O)c(O)c3)O[C@H](CO)[C@H]2OC(=O)/C=C/c2ccc(O)c(O)c2)[C@H](O)[C@H](O)[C@H]1O [Verbascoside]	1.03
CN(C(=O)CNC(=O)/C=C/c1cccc(Cl)c1)C1CCS(=O)(=O)CC1	0.834
O=C(CNc1ccc2ccccc2c1)N/N=C/c1cc(Br)c(O)c(Br)c1O	1.05
COC(=O)C1=CO[C@@H](O[C@@H]2O[C@H](CO)[C@@H](O)[C@H](O)[C@H]2O)[C@H]2[C@@H]1[C@H](O)C[C@]2(C)OC(C)=O [8-O-Acetylshanzhiside methyl ester]	0.898
OCC1(O)COc2cc(O)ccc2-c2cc(O)c(O)cc2C1 (centres undefined) [Protosappanin B]	1.04
O=c1cc(-c2ccc(O)c(-c3c(O)cc(O)c4c(=O)cc(-c5ccc(O)cc5)oc34)c2)oc2cc(O)cc(O)c12 [Amentoflavone]	1.08

Compound	cell viability
C[C@H]1O[C@@H](O[C@H]2CC[C@@]3(C)[C@@H](CC[C@]4(C)[C@@H]3C=C[C@]35OC[C@@]6(CCC(C)(C)C[C@H]63)[C@@H](O)C[C@]54C)[C@]2(C)CO)[C@H](O)[C@@H](O[C@@H]2O[C@H](CO)[C@@H](O)[C@H](O)[C@H]2O)[C@H]1O [Saikosaponin A]	1.11
C/C1=C/CC[C@H](C)C(=O)C[C@@H](C(C)C)C(=O)C1 [Curdione]	1.07
O=C1c2cccc(O)c2C(=O)c2c(O)cccc21 [Antrapurol]	1.06
O=C1c2c(O)ccc(O)c2C(=O)c2c(NCCNCCO)ccc(NCCNCCO)c21 [Mitoxantrone]	0.132
NCCNc1ccc(NCCN)c2c1C(=O)c1ccncc1C2=O [Pixantrone dimaleate]	0.405
COc1ccc(S(=O)(=O)N[C@@H](CNc2nc(C)nc(N3CCC(c4ccc5c(n4)NCCC5)CC3)c2C)C(=O)O)cc1	0.705
COc1ccc2c(c1)C(c1ccc(F)cc1)=C(CN1CCCC1)CO2	1.1
COc1cc2ncnc(Nc3ccc(O)cc3)c2cc1OC	1.02
CC(=O)O[C@H]1C(=O)[C@@]2(C)[C@H]([C@H](OC(=O)c3ccccc3)[C@]3(O)C[C@H](OC(=O)[C@H](O)[C@@H](NC(=O)c4ccccc4)c4ccccc4)C(C)=C1C3(C)C)[C@]1(OC(C)=O)CO[C@@H]1C[C@@H]2O [Paclitaxel]	0.128
CO[C@H]1C(=O)[C@]2(C)[C@@H](OC)C[C@H]3OC[C@@]3(OC(C)=O)[C@H]2[C@H](OC(=O)c2ccccc2)[C@]2(O)C[C@H](OC(=O)[C@H](O)[C@@H](NC(=O)OC(C)(C)C)c3ccccc3)C(C)=C1C2(C)C [Cabazitaxel]	0.2
CC(=O)O[C@@]12CO[C@@H]1C[C@H](O)[C@@]1(C)C(=O)[C@H](O)C3=C(C)[C@@H](OC(=O)[C@H](O)[C@@H](NC(=O)OC(C)(C)C)c4ccccc4)C[C@@](O)([C@@H](OC(=O)c4ccccc4)[C@H]21)C3(C)C [Docetaxel trihydrate]	0.154
CC(=O)O[C@@]12CO[C@@H]1C[C@H](O)[C@@]1(C)C(=O)[C@H](O)C3=C(C)[C@@H](OC(=O)[C@H](O)[C@@H](NC(=O)OC(C)(C)C)c4ccccc4)C[C@@](O)([C@@H](OC(=O)c4ccccc4)[C@H]21)C3(C)C [Docetaxel]	0.118
CC(C)NCC(O)COc1ccc(COCCOC(C)C)cc1 (racemic) [(±)-Bisoprolol hemifumarate]	1.14
CC(C)(O)[C@H]1CC[C@H](Nc2ccc3ncc(-c4cccc(C(F)(F)F)c4)n3n2)CC1	0.928
COc1cc2c(c(OC)c1OC)-c1c(cc(OC)c(OC)c1OC)CC(C)C(C)C2 (centres undefined) [Schizandrin A]	1.11
CC(C)c1c(-c2ccccc2)nc2c(C#N)c[nH]n2c1=O	1.1
COC(=O)C[C@](O)(CCCC(C)(C)O)C(=O)O[C@@H]1C(OC)=C[C@]23CCCN2CCc2cc4c(cc2[C@H]13)OCO4 [Homoharringtonine]	0.162
COc1c2c(cc3oc(CO[C@@H]4O[C@H](CO)[C@@H](O)[C@H](O)[C@H]4O)cc(=O)c13)O[C@H](C(C)(C)O)C2 [Cimifugin beta-D-glucopyranoside]	1.09
C=C[C@H]1[C@H](O[C@@H]2O[C@H](CO)[C@@H](O)[C@H](O)[C@H]2O)OC=C2C(=O)OCC[C@]21O [Swertiamarin]	1.11
CCCCCCCCCCCCCCCC(=O)O [Palmitic acid]	1.02
O=C1O[C@H]2[C@@H]3OC(=O)c4cc(O)c(O)c(O)c4-c4c(cc(O)c(O)c4O)C(=O)OC[C@H]2O[C@@H](OC(=O)c2cc(O)c(O)c(O)c2)[C@@H]3OC(=O)c2cc(O)c(O)c3c2[C@@H]2C1=CC(=O)[C@](O)(O3)C2(O)O [Geraniin]	0.981
COc1cc(N2CCC(N3CCN(C)CC3)CC2)ccc1Nc1ncc(Cl)c(-c2c[nH]c3ccccc23)n1	0.358
COc1cc(C(C)C)c(Oc2cnc(N)nc2N)cc1I	1.16
C/C(=C\c1csc(C)n1)[C@@H]1C[C@@H]2O[C@]2(C)CCC[C@H](C)[C@H](O)[C@@H](C)C(=O)C(C)(C)[C@@H](O)CC(=O)N1 [Ixabepilone]	0.119
C[C@H](CCC(=O)NCC(=O)O)[C@H]1CC[C@H]2[C@@H]3[C@H](O)C[C@@H]4C[C@H](O)CC[C@]4(C)[C@H]3CC[C@]12C [Glycochenodeoxycholic Acid]	1.02
CC(=O)OC(C)C(C)C(=O)OCC12C3CC(C)(C)[C@H](O[C@@H]1C[C@]1(C)C3=CCC3C4(C)CCC(O[C@@H]5O[C@H](C(=O)O)[C@@H](O[C@H]6O[C@H](CO)[C@@H](O)[C@H](O)[C@H]6O)[C@H](O)[C@H]5O[C@@H]5OC[C@@H](O)[C@H](O)[C@H]5O)[C@](C)(CO)C4CCC31C)C2O (some centres undefined) [Sodium Aescinate]	1.1
O=S(=O)(CCC(F)=C(F)F)c1ncc(Cl)s1 [Fluensulfone]	1.07
